Assay results as given in PubChem BioAssay AID1159580 (chemical genetic matrix, 2015).
The campaign covered roughly 5,500 compounds. About 2,000 (36%) were called active. Another 18% or so got no clear call; they are omitted. Rule as the data show it: active = normalized growth mostly below about 0.91 (no sharp cut-off); inconclusive = no clear call, values can overlap the other calls; inactive = mostly above about 0.92. Some of the results follow.

Experiment: chemical genetic growth profiling, strain panel (AID 1159580);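 also: tested at 20 µM; growth read once vehicle control cultures reached saturation at 30 °C; 1 = growth at the plate median or of vehicle wells; lower values mean less growth of the strain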
Settings: S. cerevisiae deletion strains, growth OD

Measured: normalized growth

CC1CCN=C(N)S1 (centres undefined)
inactive: locus YAL013W, strain DEP1, stronger effect = lower value 0.997 | locus YAL040C, strain CLN3, stronger effect = lower value 0.98 | locus YER002W, strain NOP16, stronger effect = lower value 1 | locus YNL153C, strain GIM3, stronger effect = lower value 0.947 | locus YNL175C, strain NOP13, stronger effect = lower value 0.991 | locus YNL197C, strain WHI3, stronger effect = lower value 0.99 | locus YNL224C, strain SQS1, stronger effect = lower value 1.02 | locus YOR083W, strain WHI5 (second series), stronger effect = lower value 0.962 | locus YPL241C, strain CIN2, stronger effect = lower value 0.978
